# S2 tox: Viability Counterscreen for Primary qHTS for Inhibitors of ATXN expression; S2 cells (HEK-293 line with an ATXN2-luciferase reporter) viability, CellTiter-Fluor protease fluorescence, 24 h; Potency, µM (highest dose often 56.7 µM), most hits filed as cytotoxic; 400,000 compounds, 0.49% hits; also: nearly all actives have a fitted effect of over 40% in size
# Nrf2 ARE act: qHTS of Nrf2 Activators | AREc32 ARE-luciferase reporter (MCF7-derived line), luminescence, 24 h | Potency, µM (top dose mostly 46.1 µM), without a hit: at the highest dose activation, usual class: activators | 410,000 compounds, 0.31% hits | AID 624171, 2012; also: % of control where 0% means no effect; nearly all actives have a fitted effect of over 65% in size
#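 AREc32_Fluc, 1000 cells/well, OPTI-MEM + 5% FBS, o/n 37 deg C 5% CO2; 23 nL cpd by pin tool, 24 hr; Steady-Glo 30 min RT, luminescence.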
# ATXN2 expr inh: Primary qHTS for Inhibitors of ATXN expression | HEK-293 ATXN2-luciferase reporter, luminescence, 24 h | 360,000 compounds, 0.72% hits | Potency, µM (doses to about 57 µM), for inactives: at the highest dose activity change, negative = inhibition, most hits filed as inhibitors; also: % is scaled to controls: 0 for no effect and ±100 for the full control effect; nearly all actives have a fitted effect of over 55% in size
#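 ATXN2-luciferase reporter cells (luciferase flanked by upstream and downstream ATXN2 gene portions) were treated 24 h at 37 °C with compounds at up to 57 uM. SteadyGlo luminescence gave expression; GF-AFC fluorescence gave viability.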
# Nrf2 inh: Nrf2 qHTS screen for inhibitors. 360,000 compounds, 2.1% hits. AID 504444, 2011. A549 ARE-Fluc reporter, luciferase luminescence, 18-24 h. Potency, µM (titrated, usually from 46 µM), inactives show at the top dose activity change, negative = inhibition, actives largely listed as inhibitors; also: % is scaled to controls: 0 for no effect and ±100 for the full control effect; nearly all actives have a fitted effect of over 60% in size
#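 Nrf2 function is reported as luminescence of an ARE-controlled luciferase in A549 cells. Compounds were tested at several concentrations, and a CellTiter-Fluor read on the same wells flagged cytotoxicity.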
# A549 tox: Nrf2 qHTS screen for inhibitors: counterscreen for cytotoxicity; Potency, µM (series often up to 46 µM), for inactives: at the highest dose activity change, negative = cytotoxicity, most hits filed as inhibitors; A549 ARE-Fluc cells, CellTiter-Fluor viability, 18-24 h; 390,000 compounds, 0.16% hits; AID 504648, 2011; also: % is scaled to controls: 0 for no effect and ±100 for the full control effect
#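 A549 ARE_Fluc cells in 5% FBS OPTI-MEM were exposed to compounds in concentration-response for 18-24 h at 37 deg C. Viability was read by CellTiter-Fluor fluorescence (Ex 405/Em 525) after 30 min, before the luciferase read.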
# An asterisk follows results filed as active; i = inactive; u = inconclusive; x = no result shown; [ ] = remark or other dose. Compounds with a hit are over-represented: about 2.9% of the library has one in this group of screens. Calls follow the shape of the dose curve; as a rule, active = well fitted curve in the direction sought with a large enough effect; inconclusive = small, poorly fitted or top-dose-only effect, or another doubt; inactive = no such curve, though single readings can be large; an effect the other way counts as inactive or inconclusive. Potency is read from the fitted curve at half-maximal effect.
SMILES,S2 tox,Nrf2 ARE act,ATXN2 expr inh,Nrf2 inh,A549 tox
O=C(CSc1ccc(Cl)cc1)Nc1nnc(-c2ccco2)o1,u,0%,-18%,u,u
COc1ccc(CNS(=O)(=O)c2ccc3c(c2)CC(C)N3C(=O)C2CC2)cc1 (stereo not drawn),i,0%,-20%,u,-11%
N#Cc1ccccc1Cn1nnc2c(=O)[nH]c(C3CCCN(S(=O)(=O)c4ccc(F)cc4)C3)nc21 (stereo not drawn),x,-1%,x,8%,2%
COc1cc2c(cc1OC)/C(=C/C(=O)c1cccc([N+](=O)[O-])c1)NCC2,i,5%,-31%,13µM*,u
O=C(NCc1cccnc1)C(=O)NCC(c1ccco1)N1CCN(c2ccc(F)cc2)CC1 (stereo not drawn),i,2%,-20%,21µM*,-5%
CCCCN1CNC(=S)N(c2cc(C)ccc2C)C1,i,0%,3%,6%,-6%
O=S(=O)(c1ccc(S(=O)(=O)N2CCCC2)cc1)N1CCCCCC1,i,0%,5%,-15%,4%
Cc1ccc(C(=O)N(CCN(C)C)CC2CCCN(Cc3ccccc3F)C2)cc1C (stereo not drawn),i,4%,-11%,0%,-4%
CC[C@]12c3[nH]c4cc(CCC(=O)N(C)C)ccc4c3CCN1C(=O)[C@@H](CC(=O)NCC13CC4CC(CC(C4)C1)C3)C[C@@H]2C(=O)N1CCN(C(=O)c2ccco2)CC1,u,19%,19%,1%,-4%
CCOC(=O)c1ccc(Nc2c(CC)c(C)nc3ncnn23)cc1,i,-1%,-7%,26µM*,-18%
Cc1cccc(Cn2c(O)c(N=NC(=S)Nc3ccccc3F)c3ccccc32)c1,i,7%,x,5.8µM*,u
Cc1c(NC(=S)NC(=O)c2ccco2)cccc1-c1nc2ncccc2o1,i,1%,-18%,u,-1%
CCOC(=O)c1sc(NC(=O)c2cccnc2)c(C#N)c1C,i,2%,4%,10%,0%
CC(C)C[C@@H](C(=O)NCC1CCCO1)N1C(=O)N2CCc3c([nH]c4ccccc34)[C@@]2(C)C1=O (stereo partly drawn),i,5%,0%,2%,1%
COc1ccc(NC(=O)CSc2nc(-c3ccc(OC)c(OC)c3)[nH]c2-c2ccc(C)cc2)cc1,i,8%,-12%,-4%,-11%
O=C(Nc1ccc(-c2csc(Nc3ccccc3)n2)cc1)c1cc([N+](=O)[O-])cc(C(F)(F)F)c1,13µM*,0%,u,u,-19%
CCn1c(SCC(=O)Nc2ccc(OCc3ccccc3)cc2)nnc1-c1ccco1,i,1%,-4%,15µM*,u
Cc1cccc(-n2ncc(C(=O)NCc3ccc4c(c3)OCO4)c2C2CCN(C(=O)OC(C)(C)C)CC2)c1,x,0%,x,16µM*,-16%
C=CCNC(=O)CC1C(=O)NCCN1Cc1ccc(-c2ccccc2)cc1 (stereo not drawn),i,-1%,x,-15%,2%
COCCn1c(SCC(=O)N2CCCC2=O)nnc1-c1ccncc1,i,0%,x,x,x
O=C(CC1C(=O)NCCN1Cc1ccc(-c2ccccc2)cc1)NCC1CC1 (stereo not drawn),i,2%,14%[11.3 µM],23µM*,u
O=c1cc(C(F)(F)F)[nH]c2c(C(F)(F)F)cccc12,u,0%,u,18µM*,u
CC1(C)CC(N2CCN(Cc3ccccc3)CC2)=CC(=[N+]2CCCCC2)C1,i,-1%,u,18µM*,-19%
O=C(O)c1ccc(Oc2nc3ccccc3s2)cc1,u,3%,6%,u,-8%
CCOC(=O)N1CCc2c(sc(NCc3ccc(OCC)cc3)c2C(=O)Nc2ccc(OC)cc2OC)C1,i,0%,13µM*,x,-1%
SMILES,S2 tox,Nrf2 ARE act,ATXN2 expr inh,Nrf2 inh,A549 tox
CCN(CC)S(=O)(=O)c1cccc(NC(=O)CN(C)C2CCCCC2)c1,i,0%,-15%,5%,7%
CC(Nc1ccccc1N1CCCCC1)C(=O)N1CCc2ccccc21 (stereo not drawn),i,0%,-20%,9.2µM*,-9%
CCCN(CCC)C(=O)c1cc2c(=O)n3cccc(C)c3nc2n1C,x,0%,x,1%,0%
O=C(Nc1cccc(S(=O)(=O)N2CCCC2)c1)c1cc(-c2ccccn2)nc2ccccc12,i,0%,0%,9.2µM*,-1%
Cc1ccccc1Cn1nc(C)c(NC(=O)c2cc3nc(-c4ccco4)cc(C(F)(F)F)n3n2)c1C,i,2%,-19%,21µM*,-10%
COc1ccc(CC(=O)NC(C)c2nnc(SCC(=O)Nc3ccccc3F)n2C)cc1 (stereo not drawn),i,0%,-13%,u,-5%
CCOC(=O)c1cc(C)n(CC2CCC(C(=O)Nc3cccc(Cl)c3)CC2)c1C (stereo not drawn),x,0%,x,x,-24%
COc1nnc(-c2ccc(C)c(S(N)(=O)=O)c2)c2ccccc12,i,3%,x,-9%,-5%
Cc1nc(N/N=C/c2ccc(O)cc2O)cc(N2CCOCC2)n1,i,0%,u,21µM*,2%
Cc1nn2c(-c3ccccc3)nnc2c2ccccc12,i,4µM*,47%,u,-2%
CCCCCc1cc(=O)oc2c(C(CCN3CCCC(C)C3)c3cc(OC)c(OC)c(OC)c3)c(OC)cc(OC)c12 (stereo not drawn),32µM*,-1%,u,5%,u
CCN(CC)CCOc1ccc2c(c1)C(=NO)c1cc(OCCN(CC)CC)ccc1-2,8.9µM*,3%,11µM*,u,8.2µM*
O=C(O)CC(SCC(=O)Nc1ccc(Cl)c(S(=O)(=O)N2CCOCC2)c1)C(=O)O (stereo not drawn),i,-1%,-4%,-7%,-7%
Cc1ccccc1NC(=O)CSc1nc2ccc(NC(=O)COc3ccccc3F)cc2s1,u,4%,18µM*,u,-6%
COc1ccccc1-c1cc(C(F)(F)F)nc(S(=O)(=O)CCCC(=O)Nc2ccccc2F)n1,x,-7%,x,-6%[9.27 µM],0%
COc1ccccc1OCC(=O)/C=C1/N(C)c2ccccc2C1(C)C,i,0%,-19%,u,-8%
C=CCN(c1ccc(C(=O)Nc2ccc3c(c2)n(C)c(=O)n3C)cc1)S(C)(=O)=O,i,21%,11%,2%,7%
Cc1cccc(NC(=O)N(C)Cc2cccs2)c1,u,0%,2%,12%,-4%
O=C(O)c1cccc(-c2nc3ccccc3[nH]2)c1,i,-3%,14µM*,-9%,10%
CC1CCc2[nH]c3ccc(C(=O)NCC4CCCO4)cc3c2C1 (stereo not drawn),i,1%,33%,-2%,-12%
Cc1nn(-c2ccccc2)c(C)c1NC(=O)COC(=O)c1ccc(Cl)c(N)c1,u,0%,1%,16%,2%
COc1cccc(-c2nc(SCC(=O)NC3CCCC3)c(-c3ccc(F)cc3)[nH]2)c1,x,0%,x,18µM*,u
